A short description of this assay: Quantitative high throughput screen for delayed death inhibitors of the malarial parasite plastid, 96 hour incubation. To be noted: P. falciparum luciferase growth. From the text:
NIH Molecular Libraries Probe Production Network [MLPCN] NIH Chemical Genomics Center [NCGC] MLPCN Grant: R21 NS059500 Assay Provider: David Fidock and Eric Ekland, Columbia University The goal of this screen is to discover new antimalarial compounds that act by inhibiting the development of the apicoplast in the malarial parasite Plasmodium falciparum. The biochemical processes that make this organelle essential for erythrocytic stage parasites are not well understood. However, antibiotics, such as azithromycin and tetracycline, which target the apicoplast translational machinery, have a potent antimalarial effect. […] We have developed a cell-based assay that measures parasite growth based on the expression of an integrated copy of a firefly luciferase reporter. […] Growth inhibition is detected by a decrease in luciferase activity
Four microliters of culture medium (RPMI 1640 with 0.5% w/v Albumax (GIBCO), 24 mM sodium bicarbonate and 10 ug/mL gentamycin) were dispensed by a Multi-drop Combi into white solid 1536-well plates (Grenier) and 23 nL compound was added by a pin tool. […] Two microliters of luciferase detection reagent was added and luminescence was detected by a ViewLux (PerkinElmer) reader

Calls of active or inactive are those of the source. The call rests on the fitted dose curve; in most records, active means well fitted inhibition curve with a large enough effect; inconclusive means small, poorly fitted or top-dose-only effect; inactive means flat fitted curve, though single readings scatter.

`COCCOC(=O)N(C)C[C@@H]1OCCCC[C@H](C)Oc2ccc(NC(=O)Nc3ccccc3)cc2C(=O)N([C@@H](C)CO)C[C@H]1C`: the Potency is 17.9 µM (active).

For the molecule `COc1ccc(COC[C@H](C)N2C[C@@H](C)[C@H](CN(C)S(=O)(=O)c3ccc(F)cc3)OCCCC[C@H](C)Oc3ccc(NC(=O)Nc4ccccc4)cc3C2=O)cc1`, the Potency was 0.0025 µM (active).

The values above are taken from PubChem BioAssay AID504599 (National Center for Advancing Translational Sciences (NCATS), 2011).
